Holding throughout (experiment): protein-binding microarray (PBM); PBM: ~300 nM protein, 6 mM HEPES pH 7.8, 80 mM KCl, 0.5 mM EDTA, 0.5 mM EGTA, 6% glycerol, 35 ng/ul poly-dIdC, 1% milk, 1 h, room temperature; Ap Aiptasia and Nv Nematostella (sea anemones) / Co Capsaspora / Aq Amphimedon (sponge) / Dm Drosophila / Hu human; RHD is the Rel homology domain; high values mean tight binding
What all share (conditions): dsDNA, one strand shown

One test addresses T1, GST-Ap-NF-kB RHD (Exaiptasia pallida (Aiptasia), UniProt A0A913YAJ5 2-422).
T1 sequence: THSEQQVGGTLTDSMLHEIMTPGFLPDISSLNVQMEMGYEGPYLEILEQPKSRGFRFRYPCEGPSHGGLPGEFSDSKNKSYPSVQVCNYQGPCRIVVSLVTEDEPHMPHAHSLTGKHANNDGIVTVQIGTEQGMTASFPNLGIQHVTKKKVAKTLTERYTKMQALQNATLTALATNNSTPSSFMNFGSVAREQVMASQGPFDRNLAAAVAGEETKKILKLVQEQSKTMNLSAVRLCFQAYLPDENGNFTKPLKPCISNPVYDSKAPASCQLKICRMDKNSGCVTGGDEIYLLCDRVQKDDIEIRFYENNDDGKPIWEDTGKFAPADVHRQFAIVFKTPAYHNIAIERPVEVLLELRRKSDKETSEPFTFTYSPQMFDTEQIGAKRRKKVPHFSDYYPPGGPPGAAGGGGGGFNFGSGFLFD

Test [1] has as its target T2, GST-Nv-NF-kB (Cys allele) (Nematostella vectensis, UniProt E5G601 2-411).
T2 sequence: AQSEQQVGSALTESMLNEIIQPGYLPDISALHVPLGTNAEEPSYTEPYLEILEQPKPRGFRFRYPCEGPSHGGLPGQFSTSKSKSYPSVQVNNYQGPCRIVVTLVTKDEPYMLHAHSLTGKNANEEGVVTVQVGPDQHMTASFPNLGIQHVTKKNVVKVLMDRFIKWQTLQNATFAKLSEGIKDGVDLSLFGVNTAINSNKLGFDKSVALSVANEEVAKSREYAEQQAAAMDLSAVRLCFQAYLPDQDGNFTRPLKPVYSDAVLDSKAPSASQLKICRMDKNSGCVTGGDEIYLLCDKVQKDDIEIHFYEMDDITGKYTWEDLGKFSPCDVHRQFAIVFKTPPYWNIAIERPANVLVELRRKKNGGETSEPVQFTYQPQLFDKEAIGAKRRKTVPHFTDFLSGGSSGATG

For test [2], the target named is T3, GST-Nv-NF-kB (Ser allele) (Nematostella vectensis, UniProt A7UNT2 2-411).
T3 sequence: T2 sequence with Q21R, C66S, S207N, E215Q, V217A, E225K, A268E, D399E

Another test has as its target T4, GST-Co-NF-kB (Capsaspora owczarzaki, UniProt F1ARL5 200-546).
T4 sequence: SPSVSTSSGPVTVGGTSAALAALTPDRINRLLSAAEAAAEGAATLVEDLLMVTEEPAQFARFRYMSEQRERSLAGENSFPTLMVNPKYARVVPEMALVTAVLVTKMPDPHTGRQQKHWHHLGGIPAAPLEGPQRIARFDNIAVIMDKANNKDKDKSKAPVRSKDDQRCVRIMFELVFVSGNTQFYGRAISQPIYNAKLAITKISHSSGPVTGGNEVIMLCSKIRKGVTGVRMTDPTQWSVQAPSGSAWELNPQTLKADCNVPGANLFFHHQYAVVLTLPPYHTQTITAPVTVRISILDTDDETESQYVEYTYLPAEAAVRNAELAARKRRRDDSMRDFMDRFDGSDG

The target of a further test is T5, GST-Dm-Relish (Drosophila melanogaster, UniProt Q94527 99-473).
T5 sequence: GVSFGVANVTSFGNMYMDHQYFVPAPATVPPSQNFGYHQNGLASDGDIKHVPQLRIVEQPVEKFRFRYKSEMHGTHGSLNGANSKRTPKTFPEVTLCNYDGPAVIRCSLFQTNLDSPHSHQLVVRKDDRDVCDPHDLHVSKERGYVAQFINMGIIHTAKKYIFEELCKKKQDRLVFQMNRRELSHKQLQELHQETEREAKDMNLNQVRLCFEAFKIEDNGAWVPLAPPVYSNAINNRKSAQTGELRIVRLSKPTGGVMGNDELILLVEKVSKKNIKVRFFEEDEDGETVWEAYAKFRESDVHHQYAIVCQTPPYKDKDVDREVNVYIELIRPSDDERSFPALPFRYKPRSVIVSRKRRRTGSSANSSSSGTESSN

In a further test the target is T6, GST-Aq-NF-kB (Amphimedon queenslandica, UniProt A9Y5G7 2-389).
T6 sequence: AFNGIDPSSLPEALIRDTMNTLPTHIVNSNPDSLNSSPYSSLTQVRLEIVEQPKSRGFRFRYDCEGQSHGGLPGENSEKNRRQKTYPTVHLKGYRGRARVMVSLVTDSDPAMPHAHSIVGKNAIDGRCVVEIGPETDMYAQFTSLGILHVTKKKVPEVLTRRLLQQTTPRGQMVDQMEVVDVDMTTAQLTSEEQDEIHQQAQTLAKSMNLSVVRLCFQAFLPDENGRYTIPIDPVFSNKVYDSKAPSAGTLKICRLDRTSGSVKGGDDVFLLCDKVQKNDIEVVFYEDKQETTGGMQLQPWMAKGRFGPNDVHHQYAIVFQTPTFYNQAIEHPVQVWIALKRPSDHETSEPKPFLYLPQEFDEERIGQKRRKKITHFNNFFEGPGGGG

For the next test, the target named is GST-Hu-p50 (Homo sapiens, UniProt P19838 7-356).

Numbering of substitutions follows the chain as printed.

GST-Hu-p50, sequence (P19838 7-356): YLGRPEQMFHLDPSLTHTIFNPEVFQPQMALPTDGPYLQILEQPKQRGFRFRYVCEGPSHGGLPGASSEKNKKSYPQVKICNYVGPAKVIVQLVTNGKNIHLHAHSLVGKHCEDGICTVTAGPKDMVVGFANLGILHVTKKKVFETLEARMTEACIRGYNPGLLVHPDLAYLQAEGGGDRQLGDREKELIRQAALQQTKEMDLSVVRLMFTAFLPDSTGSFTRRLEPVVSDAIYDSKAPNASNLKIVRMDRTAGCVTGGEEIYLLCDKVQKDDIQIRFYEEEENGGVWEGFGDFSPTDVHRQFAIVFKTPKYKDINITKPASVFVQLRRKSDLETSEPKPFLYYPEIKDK

As for “CCGATTAACATCAAATACCCCCATGATGTTAATCGGGTCTTGATTCGCTTGACGCTGCTG”, the binding signal was 6.79 z-score in the test with GST-Ap-NF-kB RHD; 4.49 z-score in test [1]; 4.86 z-score in test [2]; 5.57 z-score in the test with GST-Co-NF-kB; 3.98 z-score with GST-Dm-Relish; 4.48 z-score with GST-Aq-NF-kB. The same sequence gave a binding signal in the test with GST-Hu-p50 of 5.11 z-score.

On to “CCGATTAACATCAGGGAATTCTATGATGTTAATCGGGTCTTGATTCGCTTGACGCTGCTG”, for which the binding signal was 5.04 z-score with GST-Ap-NF-kB RHD; 6.52 z-score in test [1]; 6.75 z-score in test [2]; 3.81 z-score in the test with GST-Co-NF-kB; 3.59 z-score with GST-Dm-Relish; 5.61 z-score in the test with GST-Aq-NF-kB. The binding signal with GST-Hu-p50 worked out at 4.8 z-score.

With “CCGATTAACATCATGGGGGGTAATGATGTTAATCGGGTCTTGATTCGCTTGACGCTGCTG”, the binding signal with GST-Ap-NF-kB RHD came out at 3.64 z-score; in test [1], 3.18 z-score; in test [2], 2.78 z-score; in the test with GST-Co-NF-kB it was 5.06 z-score; with GST-Dm-Relish, 2.79 z-score; in the test with GST-Aq-NF-kB, 3.56 z-score. The binding signal in the test with GST-Hu-p50 was 3.21 z-score.

Regarding “CCGATTAACATCACCCTTCCCCCTGATGTTAATCGGGTCTTGATTCGCTTGACGCTGCTG”, the binding signal with GST-Ap-NF-kB RHD stood at 4.54 z-score; in test [1] it was 4.49 z-score; in test [2] it was 5.26 z-score; with GST-Co-NF-kB it was 5.61 z-score; with GST-Dm-Relish, 2.99 z-score; in the test with GST-Aq-NF-kB, 4.32 z-score. This sequence also came in with a binding signal with GST-Hu-p50 of 4.43 z-score.

For the sequence “CCGATTAACATCAGGGAAGTACCTGATGTTAATCGGGTCTTGATTCGCTTGACGCTGCTG”, the binding signal amounted to 6.67 z-score with GST-Ap-NF-kB RHD; 7.36 z-score in test [1]; 8.68 z-score in test [2]; 1.93 z-score with GST-Co-NF-kB; 9.88 z-score with GST-Dm-Relish; 7.45 z-score with GST-Aq-NF-kB. In the test with GST-Hu-p50, this sequence showed a binding signal of 5.92 z-score.

Consider “CCGATTAACATCAATTCCCCAGGTGATGTTAATCGGGTCTTGATTCGCTTGACGCTGCTG”, for which the binding signal in the test with GST-Ap-NF-kB RHD came out at 5.33 z-score; in test [1] it was 5.44 z-score; in test [2] it was 6.65 z-score; with GST-Co-NF-kB, 6.18 z-score; in the test with GST-Dm-Relish it was 2.37 z-score; with GST-Aq-NF-kB, 3.8 z-score. This sequence returned a binding signal with GST-Hu-p50 of 4.94 z-score.

In the case of “CCGATTAACATCAGGGGAAACCATGATGTTAATCGGGTCTTGATTCGCTTGACGCTGCTG”, the binding signal worked out at 6.6 z-score in the test with GST-Ap-NF-kB RHD; 7.42 z-score in test [1]; 10.1 z-score in test [2]; 8.24 z-score with GST-Co-NF-kB; 6.18 z-score in the test with GST-Dm-Relish; 5.84 z-score in the test with GST-Aq-NF-kB. The binding signal with GST-Hu-p50 turned out to be 5.64 z-score.

On to “CCGATTAACATCAAGATTTTCCCTGATGTTAATCGGGTCTTGATTCGCTTGACGCTGCTG”, for which the binding signal with GST-Ap-NF-kB RHD is 4.58 z-score; in test [1], 6.22 z-score; in test [2], 7.42 z-score; with GST-Co-NF-kB, 5.04 z-score; with GST-Dm-Relish, 1.5 z-score; with GST-Aq-NF-kB it was 5.78 z-score. In the test with GST-Hu-p50, this sequence had a binding signal of 4.29 z-score.

Consider “CCGATTAACATCAGGGATTACCCTGATGTTAATCGGGTCTTGATTCGCTTGACGCTGCTG”, for which the binding signal with GST-Ap-NF-kB RHD turned out to be 8.01 z-score; in test [1] it was 10 z-score; in test [2] it was 7.06 z-score; with GST-Co-NF-kB it was 2.89 z-score; with GST-Dm-Relish it was 9.47 z-score; in the test with GST-Aq-NF-kB, 8.71 z-score. The sequence further came in with a binding signal in the test with GST-Hu-p50 of 4.78 z-score.

Consider “CCGATTAACATCAAAGAACCCCCTGATGTTAATCGGGTCTTGATTCGCTTGACGCTGCTG”, for which the binding signal was determined as 8 z-score with GST-Ap-NF-kB RHD; 6.95 z-score in test [1]; 7.44 z-score in test [2]; 3.51 z-score with GST-Co-NF-kB; 8.69 z-score in the test with GST-Dm-Relish; 6.42 z-score with GST-Aq-NF-kB. The sequence also showed a binding signal with GST-Hu-p50 of 6.47 z-score.

With “CCGATTAACATCAGGGGATTCCATGATGTTAATCGGGTCTTGATTCGCTTGACGCTGCTG”, the binding signal with GST-Ap-NF-kB RHD is 9.19 z-score; in test [1], 9.04 z-score; in test [2], 9.49 z-score; with GST-Co-NF-kB, 3.19 z-score; in the test with GST-Dm-Relish it was 10 z-score; with GST-Aq-NF-kB, 6.89 z-score. This sequence also came in with a binding signal in the test with GST-Hu-p50 of 6.77 z-score.

For “CCGATTAACATCAAGGGGACTTCTGATGTTAATCGGGTCTTGATTCGCTTGACGCTGCTG”, the binding signal with GST-Ap-NF-kB RHD amounted to 7.92 z-score; in test [1], 7.59 z-score; in test [2], 7.54 z-score; in the test with GST-Co-NF-kB, 2.41 z-score; with GST-Dm-Relish, 7.45 z-score; with GST-Aq-NF-kB it was 6.14 z-score. In the test with GST-Hu-p50, this sequence returned a binding signal of 6.74 z-score.

The record behind these values is PMC5700166.
